# Sampled rows, rich in hits. Any-hit rate of the full collection: about 2.1%.
# YB-1 expr inh: YB-1 expression inhibition; U2OS, qRT-PCR YB-1 vs CDIP delta delta Cp, 16 h; active compounds read high; zero = DMSO, each unit about twofold; delta delta Cp (YB-1 minus CDIP) (concentration not given with the values); hit rate 0.37% among 30,000;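 active means delta delta Cp rounded down to an integer at or above 3, about 3 SD of DMSO wells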;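 further: higher means less YB-1 transcript or more CDIP transcript relative to DMSO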
# U2OS ROS induce: inducers of reactive oxygen species in cancer cells; ROS induction (% of piperlongumine), % at 10 µM; AID 624156; hit rate 2% among 46,000; U2OS ROS induction, H2DCF-DA fluorescence; in the data active means ROS induction above about 79%, passing the limit was not always enough; inconclusive means no clear call, values can overlap the other calls;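 further: 0% = DMSO vehicle median and 100% = reference compound median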
# Active calls of the source: *; ? = inconclusive; · = not tested or not shown.
SMILES,YB-1 expr inh,U2OS ROS induce
COc1ccc2c(c1)c(=O)c(S(=O)(=O)c1ccccc1)cn2Cc1ccccc1,·,19
COc1ccc(NC(=O)Nc2ccc3c(c2)CC(=O)N([C@@H](C)CO)C[C@@H](C)[C@@H](CN(C)S(=O)(=O)c2cn(C)cn2)O3)cc1,-0.24,90*
CSc1nc2c(sc3ccccc32)c(=O)n1-c1ccc(C)cc1,·,1
CCn1c2ccccc2c2cc(CNCCc3ccc(Cl)cc3)ccc21,-0.24,-9
O=C(COc1ccc(Br)cc1)NCC1CCCO1 (stereo unspecified),9.5*,6
COC(=O)c1cc(O)cc(OC)c1C(=O)c1c(O)cc(C)cc1OC,0.59,-6
CC(C)(Oc1ccc(Cl)cc1)C(=O)NC1CCCCNC1=O (stereo unspecified),·,-10
NC(=O)[C@H]1[C@@H]2C(=O)O[C@@H](c3ccccc3)[C@@H](c3ccccc3)N2[C@@H](c2ccc(OCCO)cc2)[C@]12C(=O)Nc1ccc(C#CC3=CCCCC3)cc12,0.072,28
Cn1c2c(c(=O)n(C)c1=O)CN(C1CCCC1)CN2,4*,-16
C[C@H]1CN([C@@H](C)CO)C(=O)CCCn2nncc2CO[C@H]1CN(C)Cc1ccc(-c2ccccc2)cc1,-0.4,15
COc1ccc(/C=C/C(=O)CC(=O)/C=C/c2cccc(O)c2OC)cc1O,-0.52,98*
C[C@H](CO)N1C[C@H](C)[C@@H](CN(C)Cc2ccc(-c3ccccc3)cc2)Oc2c(NC(=O)C3CCOCC3)cccc2C1=O,0.26,26
C[C@H]1CN([C@@H](C)CO)C(=O)Cc2cc(NS(=O)(=O)c3ccc(F)cc3)ccc2O[C@H]1CN(C)Cc1ccc2c(c1)OCO2,0.00092,109*
C[C@@H]1CN([C@H](C)CO)C(=O)Cc2cc(NS(=O)(=O)c3ccc(Cl)cc3)ccc2O[C@H]1CN(C)Cc1ccccc1,0.17,0
COc1ccc(S(=O)(=O)Nc2ccc3c(c2)C(=O)N([C@H](C)CO)C[C@@H](C)[C@@H](CN(C)Cc2ccc(Oc4ccccc4)cc2)O3)cc1,-0.42,32
CCOC(=O)c1sc(SC)c2c1CCc1cnc(SC)nc1-2,0.33,-7
CC1CN(C(=O)CCC(=O)NCc2ccco2)c2ccccc2O1 (stereo unspecified),·,-11
Cn1c(=O)n(C)c2cc(CN3C(=O)c4ccccc4C3=O)ccc21,·,-7
COc1ccc([Si](C)(C)[C@H]2[C@H](CCn3cc(CCO)nn3)O[C@@]3(C(=O)N(Cc4ccc(N5CCC5=O)cc4)c4ccccc43)[C@@H]2C)cc1,-0.057,80*
Cc1ccc(-c2nc3c(cnn3-c3ccccc3)c(=O)n2-c2cccc(C)c2)cc1,·,187*
C[C@@H]1CCCCO[C@@H](CN(C)C(=O)Nc2ccc3c(c2)OCO3)[C@@H](C)CN([C@H](C)CO)C(=O)c2cc(NC(=O)NC3CCCCC3)ccc2O1,-0.86,121*
CCC(C)NC(=O)c1cnn2c(C(F)(F)F)cc(-c3ccccc3)nc12 (stereo unspecified),·,129*
COc1cc(NC(=O)Cn2nnc(-c3ccccc3Cl)n2)cc(OC)c1OC,·,1
C=CCNC(=O)c1cc(-c2ccc(C)c(C)c2)nc2ccccc12,·,-13
O=C(Cn1c2c(c(-c3ccccc3)cc1=O)CCCC2)NCc1ccc(Cl)cc1,·,7
SMILES,YB-1 expr inh,U2OS ROS induce
C[C@@H]1CCCCO[C@H](CN(C)Cc2ccc3c(c2)OCO3)[C@@H](C)CN([C@H](C)CO)C(=O)c2cc(NS(=O)(=O)c3ccc(Cl)cc3)ccc2O1,-0.15,32
COc1ccc(C#Cc2ccc3c(c2)[C@]2(C(=O)N3)[C@H](C(=O)N3CCc4cc(OC)c(OC)cc4C3)[C@H]3C(=O)O[C@H](c4ccccc4)[C@H](c4ccccc4)N3[C@@H]2c2ccc(OCCO)cc2)cc1,-0.23,23
Cc1ccc(S(=O)(=O)Nc2ccccc2Oc2ccccc2)cc1,·,-8
C=CCNC(=O)[C@@H]1[C@H]2C(=O)O[C@H](c3ccccc3)[C@H](c3ccccc3)N2[C@H](c2ccccc2OCCO)[C@@]12C(=O)Nc1ccc(C#CCNC(N)=O)cc12,0.075,11
CC(C)NC(=O)Nc1ccc2c(c1)CC(=O)N([C@H](C)CO)C[C@H](C)[C@H](CN(C)Cc1ccncc1)O2,-0.4,113*
COc1ccccc1NC(=O)C(NC(=O)c1ccccc1NC(=O)c1ccccc1)C(C)C (stereo unspecified),·,97*
C=CCN1C(=O)[C@@]2(O[C@@H](CCO)[C@H]([Si](C)(C)c3ccc(OC)cc3)[C@H]2C)c2cc(I)ccc21,0.2,94*
CCCCN1C(=O)S/C(=C\c2cc(C)n(C)c2C)C1=O,·,-2
O=C(c1ccccc1)N1Cc2ccccc2C[C@@]2(N=C(c3ccc(OCCCO)cc3)O[C@H]2c2ccccc2)C1=O,-0.1,67
COC(=O)c1c(C)nc(C)c(C(=O)OC)c1-c1csc(S(=O)(=O)Nc2ccc(OC)cc2)c1,·,29
C[C@@H]1CCCCO[C@H](CN(C)C(=O)c2ccncc2)[C@@H](C)CN([C@H](C)CO)C(=O)c2cc(NC(=O)NC3CCCCC3)ccc2O1,0.12,123*
COc1ccc(-c2noc(CC(=O)N(C)CCC#N)n2)cc1,·,-7
CCOc1ccc(S(=O)(=O)Nc2cccc(-c3cn4cccc(C)c4n3)c2)cc1,·,32

# Screening data as filed in PubChem BioAssay.
